# Results filed as inconclusive are left out. A number with no mark means an inactive call. Activity calls are given as the source filed them. Calls follow the shape of the full dose curve.
# Target: 5-hydroxytryptamine receptor 2A (Homo sapiens) (UniProt P28223)
# Assay: 5-hydroxytryptamine receptor 2A (HTR2A) small molecule antagonists, cell-based qHTS assay (AID 1963586); also: nearly all actives have a fitted effect of over 45% in size
# Conditions: HTR2A-CHO cells, DOI-induced calcium flux, fluorescence; series mostly up to 61.5 µM; activity, negative = inhibition: at the top concentration
# How it was run: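 Antagonist-mode intracellular calcium assay: DOI (4 nM) added after 5 min compound pre-incubation at room temperature to dye-loaded HTR2A-CHO cells. Fluorescence followed for 3 min, sampled every second.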
# % is scaled to controls: 0 for no effect and ±100 for the full control effect.
# 5-hydroxytryptamine receptor 2A (Homo sapiens), sequence (P28223 whole entry, looked up): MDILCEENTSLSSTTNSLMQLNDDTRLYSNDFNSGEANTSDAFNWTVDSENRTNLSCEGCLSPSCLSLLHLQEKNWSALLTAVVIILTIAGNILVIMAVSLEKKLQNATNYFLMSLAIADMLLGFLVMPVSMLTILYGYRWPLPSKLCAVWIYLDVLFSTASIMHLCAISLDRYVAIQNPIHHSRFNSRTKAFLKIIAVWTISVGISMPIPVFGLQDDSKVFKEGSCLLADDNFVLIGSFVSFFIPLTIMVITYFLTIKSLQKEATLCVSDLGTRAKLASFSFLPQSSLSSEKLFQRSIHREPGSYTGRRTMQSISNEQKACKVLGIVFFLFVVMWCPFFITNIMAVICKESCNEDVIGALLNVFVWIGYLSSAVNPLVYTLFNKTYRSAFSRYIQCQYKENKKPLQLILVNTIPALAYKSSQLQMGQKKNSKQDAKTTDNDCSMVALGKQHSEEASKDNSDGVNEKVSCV
row,Structure (SMILES),"activity, negative = inhibition"
1,Oc1ccccc1F,16.3%
2,C=CC(=C)CCCC(C)(C)OC(C)=O,0.939%
3,N#CCCNCCC#N,17.5%
4,CCOC(=O)CC(=O)c1ccccc1,12%
5,Cc1ccc(-c2ncc(Cl)cc2-c2ccc(S(C)(=O)=O)cc2)cn1,-13.7% [at 28.5 µM]
6,CCCCCCCCCCO[C@@H]1O[C@H](CO)[C@@H](O)[C@H](O)[C@H]1O,8.43%
7,CN(C)CCOCCO,41%
8,COC1CCC=CO1 (stereo not given),-14.3%
9,CN(C)c1ccc(C2(c3ccc(N(C)C)cc3)OC(=O)c3cc(N(C)C)ccc32)cc1,11.9%

# Target: 5-hydroxytryptamine receptor 2A (Homo sapiens) (UniProt P28223)
# Assay: 5-hydroxytryptamine receptor 2A (HTR2A) small molecule agonists, cell-based qHTS assay (AID 1963587); also: nearly all actives have a fitted effect of over 30% in size
# Conditions: HTR2A-CHO cells, calcium flux fluorescence, agonist mode; series mostly up to 76.8 µM; activation: at the top concentration
# How it was run: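 HTR2A-CHO cells, plated 18 h at 37 C/5% CO2, dye-loaded 1 h at 37 C; compounds in DMSO added by pin tool (agonist mode). Intracellular calcium flux read as kinetic fluorescence on FDSS over 2 min at 1 s intervals.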
row,Structure (SMILES),activation
1,CCCOc1ccc(S(=O)(=O)N2CCN(CC)CC2)cc1-c1nc2c(CC)n(Cc3ccccn3)nc2c(=O)[nH]1,-0.321%
2,COc1cc(Cl)c(OC)cc1N,0.209%
3,NCCCN1CCOCC1,0.636%
4,CC(C)OC(=O)c1ccccc1C(=O)OC(C)C,0.806%
5,CC1CC(OC(=O)C(O)c2ccccc2)CC(C)(C)N1C (stereo not given),-1.37% [at 35.6 µM]
6,CC(=O)N[C@@H](CCC(=O)O)C(=O)O,-0.689% [at 35.6 µM]
7,CC(=O)OCC(=O)[C@H]1CC[C@H]2[C@@H]3CCC4=CC(=O)CC[C@]4(C)[C@H]3CC[C@]12C,-4.84% [at 35.6 µM]
8,CCOc1ccc2nc(S(N)(=O)=O)sc2c1,-9.6% [at 35.6 µM]
9,O=C(O)c1ccc2cc(C(=O)O)ccc2c1,4.76%
10,OCCc1ccncc1,0.46%
11,O=c1cc(O)c(Cl)c[nH]1,-9.14% [at 35.6 µM]
12,CN1CCC(=C2c3ccccc3CCc3cccnc32)CC1,-2.09% [at 35.6 µM]
13,CCO[C@H](Cc1ccc(OCCc2ccc(OS(C)(=O)=O)cc2)cc1)C(=O)O,-3.92% [at 35.6 µM]
14,CC(CC=O)CCCC(C)(C)O (stereo not given),-2.4%
15,COc1ccc(/C=N/NC(=O)c2ccncc2)cc1OC,-0.479% [at 35.6 µM]
16,C=CCOC(=O)COCCC(C)C,0.137%
17,CCOc1ccccc1OCCN[C@H](C)Cc1ccc(OC)c(S(N)(=O)=O)c1,1.74% [at 35.6 µM]
18,CCCCCCC(C)Nc1ccc(Nc2ccccc2)cc1 (stereo not given),3.09%
19,O=C(NS(=O)(=O)/C=C/c1cccs1)c1ccc(F)cc1Br,-18.3%
20,CCCc1ccc(OC)cc1,0.0074%
21,CCCCCCC#CC(=O)OC,1.34%
22,COC=O,-0.022% [at 7.02 µM]
23,CCN1C=CN(C)C1C (stereo not given),0.636%
24,CCC1Nc2cc(Cl)c(S(N)(=O)=O)cc2S(=O)(=O)N1 (stereo not given),-1.71% [at 35.6 µM]
25,CCCCOC(=O)CCCCC(=O)OCCCC,0.0879%
26,O=C1[C@@H]2[C@H]3CC[C@H](C3)[C@@H]2C(=O)N1CCCCN1CCN(c2ncccn2)CC1,-9.5% [at 35.6 µM]
27,O=C(O)CNC(=O)c1ccccc1,-9.81% [at 35.6 µM]
28,CCOCCn1c(N2CCCN(C)CC2)nc2ccccc21,-7.55% [at 35.6 µM]
29,COCc1nnc(-c2ccc[n+]([O-])c2)n1-c1c(Cl)c(Cl)cc2[nH]c(=O)c(=O)[nH]c12,-1.27%
30,CN(C(=O)CN(CCO)CC(=O)N(C)C(C)(C)Cc1ccccc1)C(C)(C)Cc1ccccc1,-0.804% [at 35.6 µM]

# Target: Muscarinic acetylcholine receptor M1 (Homo sapiens) (UniProt P11229)
# Sequence (P11229 whole entry, looked up): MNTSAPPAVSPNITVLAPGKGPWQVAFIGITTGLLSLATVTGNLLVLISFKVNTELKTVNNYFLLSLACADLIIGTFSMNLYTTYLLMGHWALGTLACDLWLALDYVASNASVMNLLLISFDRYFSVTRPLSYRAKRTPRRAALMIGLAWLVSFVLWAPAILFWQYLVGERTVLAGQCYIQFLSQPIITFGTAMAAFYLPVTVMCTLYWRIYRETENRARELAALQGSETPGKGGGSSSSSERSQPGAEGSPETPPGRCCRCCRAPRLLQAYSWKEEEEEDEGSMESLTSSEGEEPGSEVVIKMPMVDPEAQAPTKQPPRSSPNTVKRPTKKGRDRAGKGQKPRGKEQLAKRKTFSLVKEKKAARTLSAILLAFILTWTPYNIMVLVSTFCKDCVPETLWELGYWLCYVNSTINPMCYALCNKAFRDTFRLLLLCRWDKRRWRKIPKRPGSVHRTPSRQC
# Assay: Cholinergic receptor muscarinic 1 (CHRM1) small molecule antagonists, cell-based qHTS assay (AID 1963588); also: nearly all actives have a fitted effect of over 40% in size; also: potency is read from the fitted curve at half-maximal effect
# Conditions: CHRM1-CHO antagonist mode, calcium flux fluorescence; series mostly up to 61.5 µM; activity, negative = inhibition: at the top concentration
# How it was run: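 CHRM1-CHO calcium-flux assay, antagonist mode. Cells were seeded 18 h, dye-loaded 1 h at 37 C and given compound for 5 min at RT, then acetylcholine was added at 50nM. FDSS fluorescence was read 3 min; 15 concentrations, three runs.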
Structure (SMILES),Potency,"activity, negative = inhibition"
CCCOc1ccc(S(=O)(=O)N2CCN(CC)CC2)cc1-c1nc2c(CC)n(Cc3ccccn3)nc2c(=O)[nH]1,18.8 µM (active),–
COc1cc(Cl)c(OC)cc1N,–,1.31%
Oc1ccccc1F,–,1.29%
NCCCN1CCOCC1,–,12%
CC(C)OC(=O)c1ccccc1C(=O)OC(C)C,–,-3.93%
CC1CC(OC(=O)C(O)c2ccccc2)CC(C)(C)N1C (stereo not given),0.41 µM (active),–
C=CC(=C)CCCC(C)(C)OC(C)=O,–,10.8%
CC(=O)N[C@@H](CCC(=O)O)C(=O)O,–,25.3% [at 28.3 µM]
CCOc1ccc2nc(S(N)(=O)=O)sc2c1,–,9.75% [at 28.3 µM]
O=C(O)c1ccc2cc(C(=O)O)ccc2c1,–,-1.31%
OCCc1ccncc1,–,5.3%
CN1C(CSCC(F)(F)F)Nc2cc(Cl)c(S(N)(=O)=O)cc2S1(=O)=O (stereo not given),–,-6.12% [at 28.3 µM]
O=c1cc(O)c(Cl)c[nH]1,–,6.15% [at 28.3 µM]
N#CCCNCCC#N,–,12.7%
CCO[C@H](Cc1ccc(OCCc2ccc(OS(C)(=O)=O)cc2)cc1)C(=O)O,–,-11.6% [at 28.3 µM]
CC(CC=O)CCCC(C)(C)O (stereo not given),–,4.2%
COc1ccc(/C=N/NC(=O)c2ccncc2)cc1OC,–,1.33% [at 28.3 µM]
C=CCOC(=O)COCCC(C)C,–,10.5%

Structure (SMILES),Potency,"activity, negative = inhibition"
CCOC(=O)CC(=O)c1ccccc1,–,6.44%
CCOc1ccccc1OCCN[C@H](C)Cc1ccc(OC)c(S(N)(=O)=O)c1,–,-13.3% [at 28.3 µM]
CCCCCCC(C)Nc1ccc(Nc2ccccc2)cc1 (stereo not given),–,-19.5%
O=C(NS(=O)(=O)/C=C/c1cccs1)c1ccc(F)cc1Br,–,-20.4%
CCCc1ccc(OC)cc1,–,-8.28%
CCCCCCC#CC(=O)OC,–,25.3%
Cc1ccc(-c2ncc(Cl)cc2-c2ccc(S(C)(=O)=O)cc2)cn1,–,2.94% [at 28.3 µM]
COC=O,–,1.52% [at 5.58 µM]
CCCCCCCCCCO[C@@H]1O[C@H](CO)[C@@H](O)[C@H](O)[C@H]1O,–,-2.57%
CCN1C=CN(C)C1C (stereo not given),–,-20.8%
CN(C)CCOCCO,–,2.92%
CCC1Nc2cc(Cl)c(S(N)(=O)=O)cc2S(=O)(=O)N1 (stereo not given),–,13.7% [at 28.3 µM]
CCCCOC(=O)CCCCC(=O)OCCCC,–,12.7%
O=C1[C@@H]2[C@H]3CC[C@H](C3)[C@@H]2C(=O)N1CCCCN1CCN(c2ncccn2)CC1,–,-4.94% [at 28.3 µM]
O=C(O)CNC(=O)c1ccccc1,–,-8.41% [at 28.3 µM]
COC1CCC=CO1 (stereo not given),–,5.89%
COCc1nnc(-c2ccc[n+]([O-])c2)n1-c1c(Cl)c(Cl)cc2[nH]c(=O)c(=O)[nH]c12,–,5.96%
CN(C(=O)CN(CCO)CC(=O)N(C)C(C)(C)Cc1ccccc1)C(C)(C)Cc1ccccc1,–,-10.3% [at 28.3 µM]

# Source: PubChem BioAssay (Tox21)
